# PubChem BioAssay
# “And” between values parts separate entries of the source, which are not always exact repeats. Equal values may be shown once. The source made the active and inactive calls.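 The calls were made as follows, unless noted: active = inhibition at or above 50% relative to wild type and mutant plate controls; inactive = inhibition below 50%.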
# Legend:
# [1] = inhibitors of TNFa-induced NFkB p65 translocation, primary screen, imaging, HUVEC, MLSMR starter and 10KST1 sets (AID 438;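 active = inhibition above 20% together with a positive visual image hit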;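 also: compound added about 3h40 before a 20 min TNFalpha stimulation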;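 as to inhibition: signal is the nuclear over cytoplasmic p65 intensity ratio per well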); conditions: HUVEC TNFa-induced p65 nuclear translocation; cell count: measured here: nuclei count (cytotoxicity indicator), at 2.08 µM; inhibition: at 2 µM, stronger effect = higher value, 0% TNFa-plus-vehicle, 100% no-TNFa wells
# [2] = endothelial E-selectin expression blockers – imaging, HUVEC, immunofluorescence, MLSMR starter and 10KST1 sets, primary screen (AID 487;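 active = visually confirmed hit in the image check and inhibition above 20%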;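 as to inhibition: signal is fraction of cell area covered by stained E-selectin grains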;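 as to nuclei count: 100% = median nuclei count of all wells on the same plate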); conditions: HUVEC TNFalpha-induced E-selectin immunofluorescence imaging, at 2 µM; inhibition: stronger effect = higher value; nuclei count: measured here: cell number, toxicity
# [3] = Primary imaging screen for DUSP6 inhibitors that restore phospho-Erk in transfected HeLa cells, chemical complementation (AID 609;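 active = compounds giving at least 50% inhibition in the cell-based MKP-3 phosphatase rescue imaging test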;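 as to inhibition: phospho-Erk level distribution per well compared with pooled transfected vehicle control wells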); conditions: HeLa MKP-3 transfected, phospho-Erk imaging KS statistic, at 10 µM, cells stimulated with TPA for 15 min
# [4] = target: Dual specificity protein phosphatase 6 (Homo sapiens) (UniProt Q16828); test: as above; conditions: HeLa MKP-3 transfected, phospho-Erk imaging KS statistic; at 10 µM; stronger effect = higher value; cells stimulated with TPA for 15 min
# Chain of Dual specificity protein phosphatase 6 (Homo sapiens) (Q16828 whole entry, looked up): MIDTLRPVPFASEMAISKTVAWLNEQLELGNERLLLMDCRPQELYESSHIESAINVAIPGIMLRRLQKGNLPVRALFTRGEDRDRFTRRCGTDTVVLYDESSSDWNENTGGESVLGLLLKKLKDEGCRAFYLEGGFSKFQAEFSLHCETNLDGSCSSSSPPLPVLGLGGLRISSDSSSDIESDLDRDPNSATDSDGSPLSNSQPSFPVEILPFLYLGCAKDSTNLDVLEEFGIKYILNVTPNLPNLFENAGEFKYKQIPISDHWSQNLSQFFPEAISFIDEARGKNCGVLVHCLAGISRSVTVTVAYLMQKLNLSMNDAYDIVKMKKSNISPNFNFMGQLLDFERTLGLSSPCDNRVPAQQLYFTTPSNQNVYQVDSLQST
# [5] = target: Voltage-gated potassium channel subunit beta-2 (Rattus norvegicus) (UniProt P62483); test: inhibitors of rat Kvbeta2 reductase activity – biochemical, NADPH fluorescence, primary screen (AID 622;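 active = fluorescence slope higher than the sample average by over 3 SD, cut at about -0.22 in these data, passing the limit was not always enough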;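 also: slope of raw intensity against log time taken from 70 to 1610 s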); conditions: recombinant KvBeta, 4-cyanobenzaldehyde reduction, at 10 µM, stronger effect = higher value
# Chain of Voltage-gated potassium channel subunit beta-2 (Rattus norvegicus) (P62483 whole entry, looked up): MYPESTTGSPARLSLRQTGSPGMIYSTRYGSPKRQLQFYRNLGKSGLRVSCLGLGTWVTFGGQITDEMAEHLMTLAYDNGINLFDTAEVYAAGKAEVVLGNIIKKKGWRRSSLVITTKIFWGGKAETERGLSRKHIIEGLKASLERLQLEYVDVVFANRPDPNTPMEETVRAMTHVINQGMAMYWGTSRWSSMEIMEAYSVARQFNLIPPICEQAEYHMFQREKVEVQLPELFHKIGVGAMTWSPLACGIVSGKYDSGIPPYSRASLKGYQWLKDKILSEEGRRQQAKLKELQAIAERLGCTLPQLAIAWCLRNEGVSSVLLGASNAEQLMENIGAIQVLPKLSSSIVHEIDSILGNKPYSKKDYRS
# [6] = target: Voltage-gated potassium channel subunit beta-2 (Rattus norvegicus) (UniProt P62483); test: enhancers of rat Kvbeta2 NADPH turnover – biochemical, NADPH fluorescence, primary screen (AID 623;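 active = NADPH fluorescence slope more negative than the mean of all samples by about 3 SD, 99.7% confidence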;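 also: fluorescence intensity change per second fitted from 20 to 320 s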); conditions: Recombinant KvBeta, NADPH fluorescence decrease slope, 10 min; at 10 µM; stronger effect = lower value
# [7] = target: Alpha-2C adrenergic receptor (Homo sapiens) (UniProt P18825); test: compounds altering alpha2C-coupled GIRK flux – cell-based, HEK293 alpha2C/GIRK1/2, thallium flux, primary screen (AID 624;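 active = fluorescence slope after compound addition differing from the mean of all screened samples at 99.7% confidence, in either direction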;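 also: slope of fluorescence ratio to pre-addition baseline per second over 15 to 24 s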); conditions: thallium flux BTC fluorescence, at 10 µM, actives lie on both sides
# Chain of Alpha-2C adrenergic receptor (Homo sapiens) (P18825 whole entry, looked up): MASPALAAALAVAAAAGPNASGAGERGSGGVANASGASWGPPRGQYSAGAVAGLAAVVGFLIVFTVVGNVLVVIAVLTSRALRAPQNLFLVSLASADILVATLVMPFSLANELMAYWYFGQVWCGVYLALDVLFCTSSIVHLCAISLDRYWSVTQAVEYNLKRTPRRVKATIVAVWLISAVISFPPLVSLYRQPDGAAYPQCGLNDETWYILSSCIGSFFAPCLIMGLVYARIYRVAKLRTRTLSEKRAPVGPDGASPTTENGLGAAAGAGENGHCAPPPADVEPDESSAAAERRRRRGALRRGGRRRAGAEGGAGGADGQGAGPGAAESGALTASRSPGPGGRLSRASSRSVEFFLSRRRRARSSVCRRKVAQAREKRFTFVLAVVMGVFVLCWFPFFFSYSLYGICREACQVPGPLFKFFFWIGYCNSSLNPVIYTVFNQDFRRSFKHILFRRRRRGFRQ
# [8] = inhibitors of larval lipid processing in zebrafish, primary screen, whole organism, PED6 fluorescence, gall bladder and intestine (AID 686;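 active = a full or partial loss of lipid-probe fluorescence in the fish gall bladder, intestine or both, judged by eye; inactive = no fluorescence loss, or compound toxic to the fish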;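 also: larvae 5 to 7 days old with five fish per well; signal comes from phospholipase A2 cleavage of quenched PED6 carried via bile; overnight exposure to compound and PED6 before scoring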); conditions: Zebrafish larvae PED6 lipid processing, fluorescence scoring; screened at 20 µM (by protocol)
# [9] = loss of swimming-algae plug formation – whole organism, Chlamydomonas reinhardtii, WT vs cilia-less mutant, absorbance, 96-well, primary screen (AID 463189); conditions: Chlamydomonas reinhardtii gravitaxis, OD600 absorbance, 2 days; at 10 µM; stronger effect = higher value;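 also: 0% = wild type cc124 cells in DMSO and 100% = ciliumless bld1 mutant cells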
# [10] = blockers of RIG-like receptor reporter activation – cell-based, Sendai virus stimulus, luciferase, 10K MLSCN set, TLR/RLR signaling modifier project, primary screen (AID 602276;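 active = inhibition at or above 50% at 10 µM; inactive = inhibition below 50%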;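 also: firefly luciferase from ISG56 promoter only with Renilla not read in this screen; 0% = Sendai virus plus DMSO and 100% = medium plus DMSO without virus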); conditions: HEK293 RL24 IRF3 luciferase reporter, at 10 µM, stronger effect = higher value
# [11] = TLR3 IRF3 reporter activation blockers – cell-based, poly I:C stimulus, luciferase, 10K MLSCN set, primary screen (AID 602277;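 active = inhibition of the reporter signal at or above 50%; inactive = inhibition below 50%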); conditions: HEK293-TLR3 RL24 IRF3 luciferase reporter, at 10 µM, stronger effect = higher value
# [12] = reduction of polyQ htt aggregates in cells – imaging, exon1htt(103Q)mCFP cells, high-content imaging, primary screen (AID 483;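 active = visual image review flags a hit and inhibition of aggregation exceeds 20%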;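 also: compound exposure lasted 3 days before fixation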;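 as to nuclei count: percent of the per-plate median nuclei count of sample wells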); conditions: exon1htt(103Q)mCFP cell line, aggregate imaging, at 2 µM; inhibition of aggregation: stronger effect = higher value; nuclei count: measured here: cell count, toxicity
# [13] = target: Muscarinic acetylcholine receptor M4 (Homo sapiens) (UniProt P08173); test: M4-linked GIRK flux change, two-sided – cell-based, HEK293 M4/GIRK, thallium flux, BTC-AM, M4 allosteric agonist project, primary screen (AID 625;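 active = fluorescence slope after compound addition differing from the mean of all tested samples at 99.7% confidence, mostly higher but some lower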;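 also: thallium influx through GIRK channels coupled to M4 in HEK293 cells with BTC-AM dye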); conditions: at 10 µM, actives lie on both sides
# Chain of Muscarinic acetylcholine receptor M4 (Homo sapiens) (P08173 whole entry, looked up): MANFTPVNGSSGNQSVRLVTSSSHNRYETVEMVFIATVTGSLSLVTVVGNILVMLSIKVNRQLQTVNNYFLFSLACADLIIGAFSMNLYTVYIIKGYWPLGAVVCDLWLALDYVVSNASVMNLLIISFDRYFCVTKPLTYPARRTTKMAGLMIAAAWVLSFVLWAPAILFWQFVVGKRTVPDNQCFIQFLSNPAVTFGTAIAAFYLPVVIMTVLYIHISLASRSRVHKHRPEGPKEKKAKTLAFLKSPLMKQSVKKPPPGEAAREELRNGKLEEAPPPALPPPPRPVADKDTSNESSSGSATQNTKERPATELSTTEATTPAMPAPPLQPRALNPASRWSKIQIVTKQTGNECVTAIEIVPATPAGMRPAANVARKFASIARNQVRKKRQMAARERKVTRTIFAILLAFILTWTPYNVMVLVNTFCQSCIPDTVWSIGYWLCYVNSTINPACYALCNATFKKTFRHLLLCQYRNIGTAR
# [14] = measured here: cell density z-score
# [15] = measured here: nuclear c-Myc green intensity z-score
# [16] = measured here: nuclear pErk red intensity z-score, stronger effect = higher value
Compound,cell count [1],inhibition [1],inhibition [2],nuclei count [2],"z-score [3, 14]","z-score [3, 15]","z-score [3, 16]",inhibition [4],fluorescence slope [5],NADPH fluorescence slope [6],slope [7],outcome [8],inhibition [9],inhibition [10],inhibition [11],inhibition of aggregation [12],nuclei count [12],fluorescence slope [13]
Cc1oncc1C(=O)Nc1ccc(C(F)(F)F)cc1,554,-5.4% (inactive),-80% (inactive),111%,0.779,0.543,0.25,-10.4% (inactive),-0.489 (inactive),-4.6e-05 (inactive),0.00635 (inactive),inactive,-2.73% (inactive) and -10% (inactive),-116% (inactive),-197% (inactive),–,–,–
O=c1cc(NCc2ccccc2)nc2n1CCCS2,572,-1.5% (inactive),–,–,-0.588,-0.473,-1.35,-4.7% (inactive),-0.506 (inactive),-0.000115 (inactive),0.00575 (inactive),inactive,4.05% (inactive),-14.4% (inactive),-33.9% (inactive),-16.3% (inactive),94.5%,–
O=C(O)CCNC(=O)c1ccccc1,571,-4.9% (inactive),-50.2% (inactive),97.2%,-0.0639,-0.161,-1.08,17.3% (inactive),-0.479 (inactive),2.2e-06 (inactive),0.00491 (inactive),inactive,27.8% (inactive),-13.3% (inactive),-8.8% (inactive),–,–,–
CC[C@H](C)C(=O)O[C@H]1C[C@@H](C)C=C2C=C[C@H](C)[C@H](CC[C@@H]3C[C@@H](O)CC(=O)O3)[C@H]21,724,-11.9% (inactive),-93.9% (inactive),122%,0.18,-1.59,-0.22,21.2% (inactive),–,–,0.00586 (inactive),inactive,14.3% (inactive),-4.78% (inactive),49.1% (inactive),0.4% (inactive),105%,–
COC(=O)C1=C(C)NC(C)=C(C(=O)OC)C1c1ccccc1[N+](=O)[O-],548,-5.5% (inactive),-80.3% (inactive),116%,1.16,0.789,-0.998,13.3% (inactive),-0.461 (inactive),-1.4e-05 (inactive),0.00935 (inactive),inactive,-13.6% (inactive) and -16.5% (inactive),12.4% (inactive),13.4% (inactive),–,–,–
C[C@H](CS)C(=O)N1CCC[C@H]1C(=O)O,555,1.6% (inactive),-80.8% (inactive),124%,0.625,-1.55,1.02,12.4% (inactive),-0.485 (inactive),-4e-05 (inactive),0.00488 (inactive),–,-3.81% (inactive) and 9.89% (inactive),-6.06% (inactive),12.3% (inactive),–,–,–
CCCC(=O)Nc1ccc(OCC(O)CNC(C)C)c(C(C)=O)c1 (stereo not given),693,-4.7% (inactive),-70.6% (inactive),120%,-1.73,-0.994,0.31,11.3% (inactive),-0.492 (inactive),3e-05 (inactive),0.00505 (inactive),inactive,-6.41% (inactive),8.12% (inactive),27.1% (inactive),–,–,–
Fc1cc(F)c(F)c(SCCc2ccncc2)c1F,541,-0.9% (inactive),–,–,0.361,0.923,0.0696,-7.28% (inactive),-0.422 (inactive),-1.5e-05 (inactive),0.0056 (inactive),inactive,97.5% (active),7% (inactive),-1.64% (inactive),-11.2% (inactive),104%,–
O=C(c1ccc2c(c1)OCCO2)N1CCCCC1,580,-15% (inactive),-38.6% (inactive),122%,–,–,–,–,-0.406 (inactive),1.1e-06 (inactive),0.00377 (inactive),–,-4.88% (inactive),8.03% (inactive),18.3% (inactive),-3.4% (inactive),106%,–
COc1ccc2c(C)nc(Nc3nc(C)cc(C)n3)nc2c1,644,-5.8% (inactive),–,–,-1.03,0.468,-0.248,-5.95% (inactive),-0.534 (inactive),-1e-05 (inactive),0.00447 (inactive),inactive,-4.58% (inactive),14% (inactive),20% (inactive),-15.4% (inactive),116%,–
Clc1ccc2c(c1)C(N1CCNCC1)=Nc1ccccc1O2,676,-0.2% (inactive),-61.7% (inactive),119%,-1.22,-0.679,1.28,-7.45% (inactive),-0.471 (inactive),-7.1e-06 (inactive),–,inactive; toxic,-13.2% (inactive) and 2.47% (inactive),1.94% (inactive),23.6% (inactive),16.3% (inactive),73.5%,–
CC(=O)O[C@H]1C(=O)[C@]2(C)[C@H]([C@H](OC(=O)c3ccccc3)[C@]3(O)C[C@H](OC(=O)[C@H](O)[C@@H](NC(=O)c4ccccc4)c4ccccc4)C(C)=C1C3(C)C)[C@]1(OC(C)=O)CO[C@@H]1C[C@@H]2O,508,-11.8% (inactive),-188% (inactive),105%,0.529,0.25,0.563,-2.46% (inactive),-0.449 (inactive),-1.6e-05 (inactive),0.00483 (inactive),inactive,0.148% (inactive),17.7% (inactive),44.3% (inactive),–,–,–
COc1ccccc1OCC(O)COC(N)=O (stereo not given),634,2.6% (inactive),–,–,-1.14,0.796,1.17,19% (inactive),-0.507 (inactive),-3.9e-05 (inactive),0.00504 (inactive),inactive,-8.84% (inactive),9.33% (inactive),35.1% (inactive),-4.9% (inactive),109%,–
CC(C)Cc1ccc(C(C)C(=O)O)cc1 (stereo not given),604,-0.8% (inactive),-67.2% (inactive),132%,-0.577,-0.145,0.0811,-0.828% (inactive),-0.469 (inactive),-4.6e-05 (inactive),0.00562 (inactive),inactive,1.82% (inactive) and -1.73% (inactive),-8.48% (inactive),-4.09% (inactive),–,–,–
CCCCc1nc2n[nH]c(N)c2c2c1CCCC2,512,-7.9% (inactive),-85.3% (inactive),124%,-0.979,1.39,0.873,3.49% (inactive),-0.447 (inactive),-0.000136 (inactive),–,inactive,10.9% (inactive),-0.43% (inactive),8.9% (inactive),-112% (inactive),2.8%,0.00605 (inactive)
Cc1cc(NS(=O)(=O)c2ccc(N)cc2)no1,614,2.1% (inactive),-43.4% (inactive),117%,-1.02,-0.449,1.11,-5.24% (inactive),-0.445 (inactive),-2.3e-05 (inactive),0.00461 (inactive),inactive,1.6% (inactive),19.8% (inactive),31.9% (inactive),–,–,–
CC1(C)S[C@@H]2[C@H](NC(=O)[C@H](C(=O)O)c3ccsc3)C(=O)N2[C@H]1C(=O)O,519,-8.9% (inactive),-44% (inactive),99.7%,-1.03,-0.916,0.566,7.39% (inactive),-0.44 (inactive),-4.7e-05 (inactive),0.00461 (inactive),inactive,11.7% (inactive),12.3% (inactive),36.3% (inactive),–,–,–
Cc1cnc(NC(=O)C2=C(O)c3ccccc3S(=O)(=O)N2C)s1,640,4.7% (inactive),-46.4% (inactive),112%,-0.158,0.936,-1.17,30.1% (inactive),-0.427 (inactive),-1.4e-05 (inactive),0.00455 (inactive),inactive,0.844% (inactive) and -7.88% (inactive),15.5% (inactive),32.8% (inactive),–,–,–
Cc1ccc(N(CC2=NCCN2)c2cccc(O)c2)cc1,561 and 534,-6.5% (inactive) and 2.1% (inactive),-44.6% (inactive) and -23.4% (inactive),136% and 125%,-1.49 and -0.829,1.38 and 2.5,-0.739 and 1.17,5.79% (inactive),-0.452 (inactive) and -0.478 (inactive),-5.4e-05 (inactive) and -3.9e-05 (inactive),–,inactive,4.48% (inactive) and 1.6% (inactive) and -7.32% (inactive),0.917% (inactive) and -3.85% (inactive),21.2% (inactive) and 12.9% (inactive),-6.5% (inactive) and -10.5% (inactive),106% and 78.7%,–
Cc1nnc(SCC2=C(C(=O)O)N3C(=O)[C@@H](NC(=O)Cn4cnnn4)[C@H]3SC2)s1,628,-2.9% (inactive),-103% (inactive),125%,-0.857,0.639,1.89,-6.41% (inactive),-0.495 (inactive),-4.7e-05 (inactive),0.00463 (inactive),inactive,9.57% (inactive) and 15.2% (inactive),9.64% (inactive),21.6% (inactive),–,–,–
COc1cccc2c1C(=O)c1c(O)c3c(c(O)c1C2=O)C[C@@](O)(C(=O)CO)C[C@@H]3O[C@H]1C[C@H](N)[C@H](O)[C@H](C)O1,564,-15.3% (inactive),–,–,0.975,6.47,3.82,96.1% (active),-0.456 (inactive),2.3e-06 (inactive),0.00828 (inactive),inactive,1.03% (inactive),-38.5% (inactive),101% (active),23.4% (inactive),2.5%,–
CC[C@H]1OC(=O)C[C@@H](O)[C@H](C)[C@@H](O[C@@H]2O[C@H](C)C[C@H](N(C)C)[C@H]2O)[C@@H](CC=O)C[C@@H](C)C(=O)C=C[C@]2(C)O[C@H]2[C@@H]1C,610,-3.7% (inactive),-120% (inactive),116%,0.794,-0.225,-0.416,7.39% (inactive),-0.498 (inactive),-2.6e-05 (inactive),0.00472 (inactive),inactive,59.9% (active),6.6% (inactive),61.9% (active),–,–,–
